This note sets out measurements from PubChem BioAssay (NCATS).

Results filed as inconclusive are left out. Activity calls are given as the source filed them. Calls follow the shape of the dose curve; as a rule, active = well fitted inhibition curve with a large enough effect; inconclusive = small, poorly fitted or top-dose-only effect; inactive = no such curve, though single readings can be large or run the other way.
% is scaled to controls: 0 for no effect and ±100 for the full control effect.

For this experiment, the system named is Zika virus NS2B-NS3 protease (unlinked complex). Description: Primary screen GU Rhodamine qHTS for Zika virus inhibitors: Unlinked NS2B-NS3 protease assay (AID 1347159). Also: nearly all actives have a fitted effect of over 60% in size. The conditions noted are these: Recombinant ZIKV NS2B-NS3 protease, Rhodamine110 substrate fluorescence; series mostly up to 107 µM; activity change, negative = inhibition: at the top concentration. In short, it runs like this: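 A qHTS format was used, with compound concentrations ranging up to 114 microM. Each compound was preincubated with 25 nM NS2B-NS3 protease, and the substrate was then added at 1.5 microM. Curves were fitted with a 4-parameter Hill model.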
In general terms: In qHTS, concentration-response curves come from the screen itself.
Consider `O=C(c1cc2c(cc1F)OC(c1ccc(F)cc1)(c1ccc(Cl)cc1Cl)O2)N1CCOCC1` (configuration not stated), for which the “activity change, negative = inhibition” value was -7.77% (inactive). With `CC(C)O[C@@H]1O[C@H](CO)[C@@H](O)[C@H](O)[C@H]1O` the figure was -22.2% (inactive); with `COc1ccc(-c2cnc(-c3cccc4c3-c3ccccc3C4=O)o2)cc1`, 6.66% [at 57.1 µM] (inactive). In the case of `O=C(c1cccc(Cl)c1F)N1CCN(Cc2cccc(Nc3nccs3)n2)CC1`, the “activity change, negative = inhibition” value was 4.65% (inactive).

Turning to `C=C1CC[C@@H]2[C@@](C)(CO[C@@H]3O[C@H](CO)C(O)[C@H](O)C3O)[C@H](O)CC[C@@]2(C)[C@@H]1CC/C(C)=C/CO` (some centres not stated), the “activity change, negative = inhibition” value is 40.4% [at 32.5 µM] (inactive). As to `COc1ccc(CCO[C@@H]2CCCC[C@H]2N2CC[C@@H](O)C2)cc1OC`, the “activity change, negative = inhibition” value is 2.12% (inactive). For `CO[C@H]1/C=C/[C@@](C)(O)/C=C/C(=O)O[C@H](C)[C@@H](C)CC/C=C/1C`, the “activity change, negative = inhibition” value was 0.58% (inactive). On to `CNC(=O)c1ccccc1Nc1nc(Nc2ccc3c(c2OC)CCCC(N2CCN(CCO)CC2)C3)ncc1Cl` (configuration not stated), for which the “activity change, negative = inhibition” value is 93.7% (inactive). On to `COc1c(C)c(OCC(O)C(C)(C)O)cc2c1COC2=O` (configuration not stated), for which the “activity change, negative = inhibition” value is 24.8% (inactive).

As for `CCc1c(C)nc2c(-c3cnn(-c4cc(CO)ccn4)c3)c[nH]n2c1=O`, the “activity change, negative = inhibition” value was 0% (inactive).

Regarding `CC[C@]12C=CCN3CC[C@@]4(c5cc([C@@]6(C(=O)OC)C[C@H]7C[C@@H](C(C)(F)F)CN(Cc8c6[nH]c6ccccc86)C7)c(OC)cc5N(C)[C@H]4[C@@](O)(C(=O)OC)[C@@H]1OC(C)=O)[C@@H]32`, the “activity change, negative = inhibition” value was 8.18% [at 32.5 µM] (inactive). `CC1(C)CC[C@]2(C(=O)O[C@@H]3O[C@H](CO)[C@@H](O)[C@H](O)[C@H]3O)CC[C@]3(C)C(=CCC4[C@@]5(C)C[C@@H](O)[C@H](O)[C@](C)(C(=O)O)C5CC[C@]43C)C2C1O` (some centres not stated): the “activity change, negative = inhibition” value was 9.59% [at 32.5 µM] (inactive).
